Data on 13 molecules can be found in PubChem BioAssay (NCATS).

Records with an inconclusive call do not appear. Activity calls are given as the source filed them. Unless noted, calls follow the shape of the dose curve; as a rule, active = well fitted curve in the direction sought with a large enough effect; inconclusive = small, poorly fitted or top-dose-only effect, or another doubt; inactive = no such curve, though single readings can be large; an effect the other way counts as inactive or inconclusive.

A short description of experiment [1]: S16 Schwann cell PMP22 intronic element firefly luciferase assay (AID 624032). Also: nearly all actives have a fitted effect of over 30% in size. An outline of the steps: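 Luciferase reporter of PMP22 intronic-element expression in stably transfected S16 rat Schwann cells, read by ONE-Glo luminescence after 24 h compound exposure at 37 C. Activity scaled between DMSO (0%) and positive-control PTC124; concentration-effect curves quality-classified.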

Experiment [2] is described as follows: S16 Schwann cell PMP22 intronic element beta-lactamase assay (AID 624044; calls by dose curve; also: nearly all actives have a fitted effect of over 15% in size). An outline of the steps:
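Rat S16 Schwann cells with beta-Lac driven by a PMP22 intronic element, compound-treated 24 h at 37 °C. LiveBLAzer FRET B/G read: 460 nm normalized to potassium clavulanate vs DMSO; 535 nm FRET as viability; concentration-effect curves classified.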

In the next experiment the test system is 3D7. Description: qHTS profiling for inhibitors of Plasmodium falciparum proliferation (AID 504749). Also: nearly all actives have a fitted effect of over 60% in size. Also: potency is read from the fitted curve at half-maximal effect. To be noted: P. falciparum in erythrocytes, SYBR Green DNA, 72 h; series mostly up to 12.8 µM. An outline of the steps:
(§1)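 Three-day growth assay of blood-stage parasites in erythrocytes (0.3% parasitemia, 2.5% hematocrit) at 37 C, 5% CO2, quantified by SYBR Green DNA staining after overnight detergent lysis.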

Another experiment deals with AA1029. Described as above. To be noted: P. falciparum in erythrocytes, SYBR Green DNA, 72 h; series mostly up to 12.8 µM. An outline of the steps: as §1
A further experiment has as its system CP194. The experiment is described as above. To be noted: P. falciparum in erythrocytes, SYBR Green DNA, 72 h; series mostly up to 12.8 µM. An outline of the steps:
as §1

The subject of a further experiment is CP203. The description is as above. To be noted: P. falciparum in erythrocytes, SYBR Green DNA, 72 h; series mostly up to 12.8 µM. The essentials: as §1
Another experiment has as its system CP211. Described as above. The following applies: P. falciparum in erythrocytes, SYBR Green DNA, 72 h; series mostly up to 12.8 µM. An outline of the steps:
as §1

Another experiment has as its system CP215. The experiment is described as above. To be noted: P. falciparum in erythrocytes, SYBR Green DNA, 72 h; series mostly up to 28.7 µM. The essentials:
as §1

For another experiment, the system named is CP260. The experiment is described as above. The following applies: P. falciparum in erythrocytes, SYBR Green DNA, 72 h; series mostly up to 12.8 µM. The essentials:
as §1

Another experiment relates to CP266. The description is as above. To be noted: P. falciparum in erythrocytes, SYBR Green DNA, 72 h; series mostly up to 28.7 µM. An outline of the steps:
as §1

The subject of a further experiment is CP297. The experiment is described as above. The following applies: P. falciparum in erythrocytes, SYBR Green DNA, 72 h; series mostly up to 12.8 µM. An outline of the steps:
as §1

A further experiment has as its system CP315. Described as above. The following applies: P. falciparum in erythrocytes, SYBR Green DNA, 72 h; series mostly up to 12.8 µM. The essentials:
as §1

For the next experiment, the system named is DIV14. The description is as above. The following applies: P. falciparum in erythrocytes, SYBR Green DNA, 72 h; series mostly up to 12.8 µM. An outline of the steps:
as §1

The test system of the next experiment is DIV17. Described as above. The following applies: P. falciparum in erythrocytes, SYBR Green DNA, 72 h; series mostly up to 12.8 µM. An outline of the steps:
as §1

The next experiment concerns GB4. Described as above. The following applies: P. falciparum in erythrocytes, SYBR Green DNA, 72 h; series mostly up to 12.8 µM. The essentials:
as §1

The test system of a further experiment is ICS. Described as above. The following applies: P. falciparum in erythrocytes, SYBR Green DNA, 72 h; series mostly up to 12.8 µM. The essentials: as §1
A further experiment deals with P93_24. Described as above. The following applies: P. falciparum in erythrocytes, SYBR Green DNA, 72 h; series mostly up to 12.8 µM. The essentials: as §1
The next experiment has as its system PAD. The description is as above. To be noted: P. falciparum in erythrocytes, SYBR Green DNA, 72 h; series mostly up to 12.8 µM. The essentials: as §1
Another experiment concerns W2. Described as above. To be noted: P. falciparum in erythrocytes, SYBR Green DNA, 72 h; series mostly up to 12.8 µM. The essentials: as §1
For another experiment, the system named is TAB109. Described as above. The following applies: P. falciparum in erythrocytes, SYBR Green DNA, 72 h; series mostly up to 12.8 µM. The essentials:
as §1

In the case of `CCn1cc(C(=O)O)c(=O)c2cc(F)c(N3CCN[C@@H](C)C3)c(F)c21`, the Potency result (in [1]; with 3D7; in the experiment on AA1029; in the experiment with CP194; in the experiment on CP203; in the experiment with CP211) was “inactive” each time. Moreover, the Potency result in the experiment on CP215, with CP260, in the experiment with CP266, in the experiment on CP297, in the experiment with CP315 and in the experiment with DIV14 was “inactive” throughout. The Potency result in the experiment with DIV17, in the experiment with GB4, in the experiment on ICS, in the experiment with P93_24, in the experiment on PAD and with W2 was “inactive” in each case. In addition, in experiment [2], the call was inactive.

Regarding `CCCN[C@@H](C)C(=O)Nc1c(C)csc1C(=O)OC`, the result in experiment [2] was inactive. The Potency result with 3D7, in the experiment on AA1029, in the experiment with CP194, in the experiment with CP203, in the experiment with CP211 and in the experiment with CP215 was “inactive” throughout. For the same molecule, the Potency result in the experiment with CP260, in the experiment on CP266, in the experiment with CP297, in the experiment on CP315, in the experiment with DIV14 and in the experiment with DIV17 was “inactive” each time. Also, the Potency result with GB4, in the experiment with ICS, with P93_24, in the experiment on PAD, with TAB109 and in the experiment on W2 was “inactive” in each case.

With `NC(=O)OC[C@H](O)COc1ccc(Cl)cc1`, the Potency result (in [1]; in the experiment with 3D7; with AA1029; in the experiment with CP194; in the experiment with CP203; with CP211) was “inactive” in each case. Further, the Potency entry with CP215, in the experiment with CP260, in the experiment on CP266, in the experiment with CP297, in the experiment with CP315 and in the experiment with DIV14 was “inactive” throughout. The Potency result with DIV17, in the experiment on GB4, with ICS, in the experiment on P93_24, with PAD and in the experiment on TAB109 was “inactive” each time. Also, the Potency entry in the experiment with W2 was “inactive”. For the same molecule, the molecule was classed as inactive in experiment [2].

As to `COc1ccccc1OC[C@H](O)COC(N)=O`, the Potency result (in experiment [1]; in the experiment on 3D7; with AA1029; with CP194; in the experiment on CP203; in the experiment on CP211) was “inactive” in each case. The Potency result with CP215, in the experiment with CP260, in the experiment on CP266, in the experiment with CP297, in the experiment on CP315 and in the experiment with DIV14 was “inactive” in each case. Further, the Potency result in the experiment on DIV17, in the experiment with GB4, in the experiment with ICS, in the experiment on P93_24, with PAD and in the experiment on TAB109 was “inactive” throughout. Moreover, in the experiment on W2, the Potency entry was “inactive”. Moreover, in [2], the outcome was inactive.

With `C[C@@H](C(=O)O)c1cccc(C(=O)c2ccccc2)c1`, the Potency result in [1] was “inactive”.

As to `CO/N=C(\C(=O)N[C@@H]1C(=O)N2C(C(=O)O)=C(COC(C)=O)CS[C@@H]12)c1csc(N)n1`, the Potency result (in [1]; in the experiment on 3D7; with AA1029; with CP194; in the experiment on CP203; in the experiment with CP211) was “inactive” throughout. Moreover, the Potency result with CP215, with CP260, with CP266, in the experiment on CP297, in the experiment with CP315 and with DIV14 was “inactive” each time. Also, the Potency result in the experiment with DIV17, with GB4, in the experiment with ICS, with P93_24, in the experiment with PAD and with TAB109 was “inactive” in each case. Further, in the experiment with W2, the Potency result was “inactive”. Further, the molecule was called inactive in experiment [2].

On to `CCC[C@H]1C(=O)N2C(N(C)C)=Nc3ccc(C)cc3N2C1=O`, for which the Potency entry (in [1]; in the experiment on 3D7; in the experiment with AA1029; in the experiment with CP194; in the experiment with CP203; with CP211) was “inactive” in each case. In addition, the Potency entry in the experiment on CP215, in the experiment on CP260, in the experiment with CP266, in the experiment on CP297, in the experiment with CP315 and with DIV14 was “inactive” each time. In addition, the Potency entry in the experiment with DIV17, in the experiment with GB4, in the experiment on ICS, with P93_24, in the experiment on PAD and with TAB109 was “inactive” each time. The Potency result in the experiment with W2 was “inactive”. Besides, in [2], the call was inactive.

For `CCN(CC)CCC[C@H](C)Nc1c2ccc(Cl)cc2nc2ccc(OC)cc12`, the call in experiment [2] was inactive. For the same molecule, the Potency was 89.1 nM (active) in the experiment on 3D7; 631 nM (active) with AA1029; 1510 nM (active) in the experiment on CP194; 2130 nM (active) with CP203; 1510 nM (active) with CP211; 1690 nM (active) with CP215. The Potency is 501 nM (active) in the experiment on CP260; 1510 nM (active) in the experiment with CP266; 536 nM (active) with CP297; 3010 nM (active) with CP315; 478 nM (active) with DIV14; 536 nM (active) in the experiment with DIV17. Besides, the Potency with GB4 is 379 nM (active); in the experiment with ICS, 158 nM (active); with P93_24 it was 562 nM (active); in the experiment on PAD it was 398 nM (active); in the experiment on TAB109, 501 nM (active); with W2, 338 nM (active).

Turning to `COc1c(O)cc2c(c1O)[C@@H]1O[C@@H](CO)[C@@H](O)[C@@H](O)[C@@H]1OC2=O`, the Potency result (in [1]; with 3D7; in the experiment with AA1029; with CP194; with CP203; in the experiment on CP211) was “inactive” throughout. The Potency entry in the experiment with CP215, in the experiment with CP260, in the experiment with CP266, in the experiment on CP297, with CP315 and in the experiment with DIV14 was “inactive” in each case. Moreover, the Potency result in the experiment with DIV17, in the experiment with GB4, with ICS, in the experiment on P93_24, in the experiment with PAD and with TAB109 was “inactive” throughout. In addition, in the experiment with W2, the Potency result was “inactive”. In addition, in experiment [2], the molecule was classed as inactive.

Consider `CC(=O)O[C@@H](C)C[N+](C)(C)C`, for which the Potency result (in [1]; in the experiment on 3D7; in the experiment on AA1029; with CP194; in the experiment with CP203; in the experiment with CP211) was “inactive” each time. Also, the Potency entry in the experiment with CP260, in the experiment on CP266, in the experiment with CP297, in the experiment with CP315, in the experiment on DIV14 and in the experiment with DIV17 was “inactive” throughout. Moreover, the Potency result with GB4, in the experiment with ICS, in the experiment on P93_24, in the experiment on TAB109 and in the experiment with W2 was “inactive” throughout. Further, the call in experiment [2] was inactive.

In the case of `C[n+]1ccccc1/C=N\O`, the Potency result (in experiment [1]; in the experiment with 3D7; in the experiment on AA1029; in the experiment on CP194; in the experiment with CP203; in the experiment with CP211) was “inactive” in each case. For the same molecule, the Potency entry with CP215, in the experiment with CP260, with CP266, with CP297, with CP315 and with DIV14 was “inactive” throughout. The Potency result in the experiment with DIV17, with GB4, with ICS, with P93_24, with PAD and in the experiment with TAB109 was “inactive” each time. The Potency result in the experiment with W2 was “inactive”. For the same molecule, the result in [2] was inactive.

For the molecule `CCN(CC)CCC[C@H](C)Nc1ccnc2cc(Cl)ccc12`, the Potency entry in experiment [1] was “inactive”. Moreover, the outcome in experiment [2] was inactive. Also, the Potency in the experiment with 3D7 is 158 nM (active); with AA1029 it was 8910 nM (active); with CP211 it was 6750 nM (active); in the experiment with CP260 it was 3980 nM (active); in the experiment on DIV14, 1690 nM (active); with DIV17, 3790 nM (active). Besides, the Potency with GB4 is 1510 nM (active); in the experiment on ICS, 3980 nM (active); in the experiment on P93_24, 2820 nM (active); in the experiment on PAD it was 3550 nM (active); with TAB109, 3550 nM (active); in the experiment on W2, 6010 nM (active).

`C[C@@H](CN(C)C)CN1c2ccccc2CCc2ccccc21`: the Potency entry (in experiment [1]; in the experiment on 3D7; with AA1029; in the experiment with CP260; with CP266; with CP297) was “inactive” in each case. The Potency result in the experiment on CP315, in the experiment on PAD and with TAB109 was “inactive” in each case. For the same molecule, in experiment [2], the result was inactive.
